Source: PubChem BioAssay AID720706 (Broad Institute, 2013)
“And” between values parts separate entries of the source, which are not always exact repeats. Equal values may be shown once. About 5,500 (1.6%) of roughly 350,000 compounds were called active.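 Rule for the calls: active = significant combined selectivity score with lowered wild-type GFP, culture density cut under 30%, mutant RFP and density less affected; inactive = any of these conditions unmet.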 The sample as a whole holds a higher share of actives than the screen did.

Experiment: reduced GFP signal of wild-type E. coli, primary screen, bacterial rRNA inhibitor project, GFP/RFP fluorescence, OD600, single point (AID 720706)
Conditions: E. coli WT GFP vs humanized-ribosome RFP mutants, 24 h; GFP signal change (wild-type ribosome): stronger effect = lower value, DMSO median 0, no signal -100; OD600 change: measured here: OD600 growth, DMSO median 0, no signal -100; RFP signal change: measured here: RFP humanized mutant strains, DMSO median 0, no signal -100, concentration not given here
In the case of `Cc1cc(C(=O)Nc2ccc3c(c2)C(=O)N(C)[C@@H]2CC[C@H](CC(=O)NC4CCCC4)O[C@@H]2CO3)no1`, the GFP signal change (wild-type ribosome) is reported as 1.76% (inactive), the OD600 change is reported as 5.25% and the RFP signal change is reported as 2.11%.
For `CCCNC(=O)c1cc2c(c(-c3cccc(-c4ccc(F)cc4)c3)n1)[C@@H](CCO)N([S@](=O)C(C)(C)C)C2`, the GFP signal change (wild-type ribosome) was -7.84% (inactive), the OD600 change was -6.59% and the RFP signal change was 26.4%.
For `CCC(=O)Nc1ccc2c(c1)OC[C@H](C)N(Cc1ccccc1OC)C[C@@H](C)[C@@H](OC)CN(C)C2=O`, the GFP signal change (wild-type ribosome) was 0.179% (inactive), the OD600 change was 4.08% and the RFP signal change was 2.06%.
In the case of `Cc1nn(-c2ccc(F)cc2)c(Cl)c1/C=C(/CCC(=O)O)c1nc2ccccc2s1`, the GFP signal change (wild-type ribosome) is reported as -52.2% (inactive), the OD600 change is reported as -75.8% and the RFP signal change is reported as -17.8%.
For `CCOC(=O)C1=C(N)N(c2ccc(C)cc2)C2=C(C(=O)CCC2)C1c1cccs1` (stereo not drawn), the GFP signal change (wild-type ribosome) was -21.7% (active), the OD600 change was -17.5% and the RFP signal change was 0.496%.
In the case of `Cc1cccc(NC(=S)NCCc2ccc(Cl)cc2)c1C`, the GFP signal change (wild-type ribosome) is reported as -5.8% (inactive), the OD600 change is reported as -24.2% and the RFP signal change is reported as 6.65%.
With `COc1ccc(N2CCN(C(=O)CCSCc3ccccc3F)CC2)cc1` the GFP signal change (wild-type ribosome) was -33% (active), the OD600 change was -17.7% and the RFP signal change was -1.41%.
In the case of `CSc1ccc(CNCCN2CCOCC2)cc1`, the GFP signal change (wild-type ribosome) is reported as 6.43% (inactive), the OD600 change is reported as 16.1% and the RFP signal change is reported as -0.625%.
In the case of `COc1ccc(-n2cc(CN(C)Cc3n[nH]c(=O)[nH]3)c(-c3cccc(F)c3)n2)cc1`, the GFP signal change (wild-type ribosome) is reported as -10.8% (inactive), the OD600 change is reported as -14.6% and the RFP signal change is reported as -0.58%.
With `Nc1ccccc1Sc1cc(Cl)nnc1Cl` the GFP signal change (wild-type ribosome) was 2.47% (inactive), the OD600 change was 3.13% and the RFP signal change was -2.25%.
With `COCc1cn(CC[C@H]2CC[C@H](NC(=O)c3ccncc3)[C@H](CO)O2)nn1` the GFP signal change (wild-type ribosome) was 1.82% (inactive), the OD600 change was 6.54% and the RFP signal change was -3.21%.
In the case of `COc1cccc(NC(=O)N2[C@@H]3CNC[C@H]2C3c2ccc(-c3ccncc3)cc2)c1` (stereo partly drawn), the GFP signal change (wild-type ribosome) is reported as 5.32% (inactive) and -0.155% (inactive), the OD600 change is reported as 9.53% and -0.49% and the RFP signal change is reported as 1.61% and -4.31%.
With `COc1cccc(NS(=O)(=O)c2ccc(-c3coc(C)n3)cc2)c1` the GFP signal change (wild-type ribosome) was -28.4% (active), the OD600 change was -10.5% and the RFP signal change was 9.54%.
With `O=C(C1CCC1)N1CC2(C1)[C@H](c1ccccc1)[C@H](CO)N2Cc1nccs1` the GFP signal change (wild-type ribosome) was 2.78% (inactive), the OD600 change was 3.6% and the RFP signal change was -2.04%.
With `CN1C[C@@H]2[C@H](c3ccccc31)[C@@H](CO)N2C(=O)Nc1ccccc1` the GFP signal change (wild-type ribosome) was -1.61% (inactive), the OD600 change was -4.19% and the RFP signal change was -0.289%.
In the case of `C[C@@H]1CCCCO[C@H](CN(C)C(=O)NC2CCCCC2)[C@@H](C)CN([C@H](C)CO)C(=O)c2cc(NC(=O)CCC(F)(F)F)ccc2O1`, the GFP signal change (wild-type ribosome) is reported as -0.169% (inactive), the OD600 change is reported as -3.94% and the RFP signal change is reported as -2.49%.
For `NC(=O)c1ccc(NC(=O)COC(=O)c2c3c(nc4ccccc24)/C(=C\c2ccc4c(c2)OCO4)CCC3)cc1`, the GFP signal change (wild-type ribosome) was 55.8% (inactive), the OD600 change was -19.8% and the RFP signal change was 1.2%.
In the case of `O=C(C[C@@H]1C[C@H]2c3cc(NS(=O)(=O)c4ccc(F)cc4)ccc3O[C@H]2[C@H](CO)O1)NC1CCCC1`, the GFP signal change (wild-type ribosome) is reported as -1.46% (inactive), the OD600 change is reported as -4.87% and the RFP signal change is reported as -0.359%.
With `COCC#Cc1ccc2c(c1)O[C@H](CN(C)Cc1ccc3c(c1)OCO3)[C@H](C)CN([C@H](C)CO)S2(=O)=O` the GFP signal change (wild-type ribosome) was -2.4% (inactive), the OD600 change was -9.34% and the RFP signal change was -0.135%.
For `Cc1onc(-c2ccccc2Cl)c1C(=O)OCC(=O)c1ccccc1`, the GFP signal change (wild-type ribosome) was -21.5% (active), the OD600 change was 3.35% and the RFP signal change was -2.14%.
For `COc1ccc(S(=O)(=O)Nc2ccc3c(c2)CC(=O)N([C@@H](C)CO)C[C@H](C)[C@@H](CN(C)Cc2ccc(C(=O)O)cc2)O3)cc1`, the GFP signal change (wild-type ribosome) was -0.025% (inactive), the OD600 change was -7.85% and the RFP signal change was -0.315%.
With `COc1ccc2c(c1)c1ncn(Cc3ccccn3)c(=O)c1n2C` the GFP signal change (wild-type ribosome) was -22.5% (active), the OD600 change was -10.5% and the RFP signal change was -3.41%.
For `O=C(C1CC1)N1CCCCN2[C@H](CO)[C@H](c3ccc(-c4cccc(F)c4)cc3)[C@H]2C1`, the GFP signal change (wild-type ribosome) was -6.45% (inactive), the OD600 change was -8.76% and the RFP signal change was 3.12%.
In the case of `Cc1cc(NC(=O)Nc2ccc(Cl)cc2)n(-c2ccccc2)n1`, the GFP signal change (wild-type ribosome) is reported as -29.1% (inactive), the OD600 change is reported as -32.4% and the RFP signal change is reported as 2.41%.
For `COc1ccc(S(=O)(=O)N[C@H]2CC[C@H](CCn3cc(C(C)C)nn3)O[C@@H]2CO)cc1`, the GFP signal change (wild-type ribosome) was 3.72% (inactive), the OD600 change was 10.4% and the RFP signal change was 1.37%.
With `C[C@@H]1CN([C@H](C)CO)C(=O)c2cc(C#CCN(C)C)cnc2O[C@H]1CN(C)C(=O)NC1CCCC1` the GFP signal change (wild-type ribosome) was 3.54% (inactive), the OD600 change was 11.4% and the RFP signal change was -1.39%.
In the case of `Cc1ccc(/C(N)=N/OC(=O)COc2ccc(Cl)c(C)c2)cc1`, the GFP signal change (wild-type ribosome) is reported as 6.91% (inactive), the OD600 change is reported as 1.73% and the RFP signal change is reported as -7.27%.
For `CS(=O)(=O)N1CCCCN2[C@@H](CO)[C@@H](c3ccc(Br)cc3)[C@@H]2C1`, the GFP signal change (wild-type ribosome) was 5.32% (inactive), the OD600 change was 1.18% and the RFP signal change was 3.67%.
For `COc1ccc2c3c([nH]c2c1)[C@H](CO)N(Cc1cccc(F)c1)CC31CCN(CC2CC2)CC1`, the GFP signal change (wild-type ribosome) was 4.42% (inactive), the OD600 change was 4.76% and the RFP signal change was -1.35%.
With `CCC(=O)N1CC(=O)N2[C@@H](CO)[C@H](c3ccc(C#CC4CCCC4)cc3)[C@@H]2C1` the GFP signal change (wild-type ribosome) was 1.66% (inactive), the OD600 change was -3.78% and the RFP signal change was -1.59%.
In the case of `COc1ccc2c3c([nH]c2c1)[C@@H](CO)N(C(=O)C1CC1)CC31CCN(C(=O)c2ccncc2)CC1`, the GFP signal change (wild-type ribosome) is reported as 4.87% (inactive), the OD600 change is reported as 6.99% and the RFP signal change is reported as -3.09%.
In the case of `O=C(N/N=C/c1cc(Br)c(O)c([N+](=O)[O-])c1)C(O)(c1ccccc1)c1ccccc1`, the GFP signal change (wild-type ribosome) is reported as -13.8% (inactive), the OD600 change is reported as -17.8% and the RFP signal change is reported as -3.16%.
For `CS(=O)(=O)N1CCCCN2[C@H](CO)[C@H](c3ccc(-c4cccc(C#N)c4)cc3)[C@H]2C1`, the GFP signal change (wild-type ribosome) was -2.77% (inactive), the OD600 change was 2.86% and the RFP signal change was 1.13%.
For `CN(C)C(=O)c1coc2nc3ccccc3nc12`, the GFP signal change (wild-type ribosome) was 12.4% (inactive), the OD600 change was 6.11% and the RFP signal change was -0.0205%.
With `Clc1ccc(Nc2ccc3ccccc3n2)cc1` the GFP signal change (wild-type ribosome) was -54.6% (active), the OD600 change was -30% and the RFP signal change was -18%.
For `Cc1cccc(C)c1N1C(=O)CN(Cc2ccccc2)C1=S`, the GFP signal change (wild-type ribosome) was -22.1% (active), the OD600 change was -16.8% and the RFP signal change was -3.28%.
For `C=CCC1(C#N)C(=S)NC(C)=C(C(=O)OCC)C1c1ccccc1` (stereo not drawn), the GFP signal change (wild-type ribosome) was -26.3% (active), the OD600 change was -19.2% and the RFP signal change was -3.7%.
For `O=C(C[C@H]1CC[C@@H]2[C@H](COC[C@H](O)CN2Cc2ccc(Oc3ccccc3)cc2)O1)N1CCN(c2ccccc2)CC1`, the GFP signal change (wild-type ribosome) was -14.8% (inactive), the OD600 change was -41.1% and the RFP signal change was 19.9%.
For `COc1ccc2c3c([nH]c2c1)[C@@H](CO)N(C(=O)c1ccccc1)CC31CCN(C(=O)Nc2cccc(F)c2)CC1`, the GFP signal change (wild-type ribosome) was -4.87% (inactive), the OD600 change was -13.4% and the RFP signal change was 1.11%.
With `O=C(NCc1ccccc1Cl)NC(=O)c1csc([N+](=O)[O-])c1` the GFP signal change (wild-type ribosome) was 12.9% (inactive), the OD600 change was 2.99% and the RFP signal change was 1.52%.
For `S=C(NCc1cccnc1)Nc1ccc(Cl)cc1Cl`, the GFP signal change (wild-type ribosome) was -27.1% (active), the OD600 change was -3.2% and the RFP signal change was -7.63%.
